# Assay outcomes deposited in PubChem BioAssay by The Scripps Research Institute Molecular Screening Center.
# In the library only some 4.1% were active in any assay of this set; here they are far more common.
# ssDAF-12 act: activators of S. stercoralis DAF-12 nuclear receptor. HEK293 ssDAF-12/GRIP1 lit1-tk-luc reporter, luminescence; % of 3 µM dafachronic acid response. activation, % at 6.8 µM. hit rate 1% among 370,000. AID 652126;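 active = activation above the mean over all tested compounds plus 3 SD, cut at about 0.9% in these data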
# DAX1 inh-1: NR0B1 (DAX1) inhibition; P51843; HEK293 Gal4-DAX1 luciferase reporter, luminescence; inhibition, % at 6.75 µM; hit rate 0.99% among 340,000; AID 504766;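 active = inhibition above the mean over all tested compounds plus 3 SD, cut at about 4.2% in these data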;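 also: inhibition shows as a rise in luminescence from relieved DAX1 repression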
# Target sequence (P51843 207-470 limits assumed): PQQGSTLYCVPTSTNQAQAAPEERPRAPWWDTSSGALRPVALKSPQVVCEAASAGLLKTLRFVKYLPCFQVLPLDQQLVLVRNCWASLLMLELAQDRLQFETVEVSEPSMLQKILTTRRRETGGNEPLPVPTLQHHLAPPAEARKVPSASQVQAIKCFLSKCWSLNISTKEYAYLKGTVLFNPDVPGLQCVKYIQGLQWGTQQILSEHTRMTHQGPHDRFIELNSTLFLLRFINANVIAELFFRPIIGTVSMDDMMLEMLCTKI
# hgDAF-12 ag: activates the H. glycines DAF-12 receptor ligand-binding domain; HEK293 GAL4-hgDAF12 UAS-luciferase reporter, agonist luminescence; normalized to butyrate control; activation, % at 6.8 µM; hit rate 1.8% among 370,000;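 active = activation above a cutoff set at the mean of all screened compounds plus 3 SD, cut at about 10% in these data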
# DAX1 inh-2: inhibitors of DAX1 repression of SF-1 activated StAR promoter; HEK293T StAR-luciferase reporter, SF-1/DAX-1 repression relief; inhibition, % at 6.8 µM; hit rate 1.1% among 370,000;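 active = inhibition above the mean over all tested compounds plus 3 SD, cut at about 3.6% in these data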;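 also: higher inhibition means more luminescence from relief of DAX-1 repression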
# hcDAF12 agonist: H. contortus DAF-12 activation, primary screen. HEK293 hcDAF-12 lit1-tk-luc reporter, luminescence; 0% DMSO, 100% Δ7-dafachronic acid. activation, % at 6.8 µM. hit rate 1.4% among 370,000. AID 652067;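 active = activation above the mean of all tested compounds plus 3 SD, cut at about 5.5% in these data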
# A number is an active result; 0 = inactive; - = no result shown.
SMILES,ssDAF-12 act,DAX1 inh-1,hgDAF-12 ag,DAX1 inh-2,hcDAF12 agonist
COc1ccccc1C(=O)NNC(=O)c1cccc(Br)c1,0,0,0,0,0
CN(C)S(=O)(=O)c1ccc(C(=O)Nc2ccc(Cl)cc2)cc1,0,0,0,0,0
O=C(CCc1nnc(CCCCc2ccccc2)o1)NC1CCCC1,0,0,0,0,0
CCSc1nnc(NC(=O)c2cc(C)nc3ccccc23)s1,0,0,0,0,0
COC(=O)c1ccc(Cn2ccc3ccc(-c4ccc5ccn(C(=O)c6cccc(OC)c6)c5c4)cc32)cc1,0,-,0,0,0
CCn1cc(C(=O)NCCCN2CCN(C)CC2)c(=O)c2cc(S(=O)(=O)N3CCc4ccccc4C3)ccc21,1.5,0,0,0,0
COc1ccc(CNC(=O)Cc2csc(NC(=O)Nc3ccccc3OC)n2)cc1,0,0,0,0,0
O=C1c2ccccc2C(=O)C1Cc1cccc2ccccc12,0.9,0,0,0,0
O=C(Nc1ccccc1F)Nc1cccc2ccc(O)cc12,0,0,0,0,6.2
CCCCN(CCCC)S(=O)(=O)c1ccc(C(=O)Nc2nnc(CSC)o2)cc1,0,4.2,0,0,0
COc1cccc2c1C(=O)c1c(O)c3c(c(O)c1C2=O)CC(O)(C(C)=O)CC3OC1CC(N(C)C)C(O)C(C)O1 (stereo unspecified),0,0,0,0,0
CCOC(=O)C1CCN(C(=O)C(C)(C)NC(=O)Nc2ccc3c(c2)CCC3)CC1,0,-,0,-,0
S=C(c1cccs1)N1CCN(c2ccccc2)CC1,0,5.7,0,0,0
Cc1ccc(C(=O)Nc2ccc(N3CCN(C)CC3)cc2)cc1,1.3,0,0,0,0
Cc1cccc(CN2CCN(C3CN(Cc4cn(Cc5ccc(Cl)cc5)nn4)S(=O)(=O)C3)CC2)c1 (stereo unspecified),0,-,0,0,0
C[C@@H]1CCCCO[C@H](CN(C)S(=O)(=O)c2cn(C)cn2)[C@@H](C)CN([C@H](C)CO)C(=O)c2cc(NC(=O)CCCN(C)C)ccc2O1,0,-,0,0,0
CCOCC(=O)Nc1ccc([N+](=O)[O-])cc1Cl,0,-,0,0,0
C=CCn1c(=O)c2ccccc2n2c(SCc3nc4ccccc4s3)nnc12,1.2,0,0,0,0
Cc1ccc2c(c1)-c1c(cnn1CC(=O)NCCc1cccc(F)c1)CO2,0,-,0,0,0
CSc1nc(N)nc(C2CC2)n1,0,4.8,0,0,0
O=C(O)CSC1CC(=O)N(c2ccc(F)cc2)C1=O (stereo unspecified),0,0,0,0,0
COc1ccccc1CNC(=O)c1ccc(NC2=NC3CS(=O)(=O)CC3S2)cc1 (stereo unspecified),0,0,10.5,0,0
O=c1ccccn1CCOc1ccc(Cl)cc1,0,0,0,0,0
OC(c1ccccc1)C1(c2ccccc2)CCN(Cc2ccccc2)CC1 (stereo unspecified),0,-,0,0,0
COc1ccc(S(=O)(=O)n2c(C)nc3ccccc32)cc1C,0,0,11.7,0,0
SMILES,ssDAF-12 act,DAX1 inh-1,hgDAF-12 ag,DAX1 inh-2,hcDAF12 agonist
Nc1ccc(Oc2cc(N)cc(Oc3ccccc3)c2)cc1,0,4.6,0,0,0
Clc1ccc(-c2nnc3n2N=C(c2ccc(-c4ccccc4)cc2)CS3)cc1,0,-,0,0,0
COc1ccc2nc(NC(=O)CSc3nnc(N)s3)sc2c1,0,0,0,0,0
CC1(C)CNC(=S)N1Cc1ccccc1,0,4.3,0,0,0
COC(=O)[C@]12C=CCN1[C@H](c1ccc(OC)c(OC)c1)c1c(c3ccccc3n1S(=O)(=O)c1ccc(C)cc1)C2,3.8,-,0,0,0
CC(=O)Nc1cccc(NC(=O)c2cc3ccccc3o2)c1,0,0,0,0,0
COc1cccc(CC2(CO)CCCN(Cc3ccc(CO)o3)C2)c1 (stereo unspecified),0,0,0,0,0
CCN1C(=S)SC(=O)C1=C1C=C(C)N(Cc2ccco2)C(C)=C1,0,0,12,0,6.5
CC[n+]1c(/C=C/c2ccc(OC(C)=O)c(OC)c2)ccc2ccccc21,0,0,0,0,0
O=C(COc1ccc(F)cc1Cl)Nc1nnc(-c2ccc(F)c(F)c2)o1,0,-,0,-,0
Cc1ccc(C(=O)/C=C/N(C)C)cn1,0,6.8,0,0,0
NNc1nc2c(-c3cccc(C(F)(F)F)c3)nnn2c2ccccc12,0,0,0,0,6.5
C=CCN(C(=O)[C@@H](CCCC)[C@@H](O)c1ccc(C(C)=O)cc1)c1ccccc1,0,-,0,0,0
CC(=O)N1CCN(c2ccc(NC(=O)c3ccco3)cc2)CC1,1.9,0,0,0,0
COc1ccccc1Oc1nc2ccccn2c(=O)c1/C=C(\C#N)C(=O)Nc1c(C)n(C)n(-c2ccccc2)c1=O,0,4.8,0,0,0
CC(=O)Nc1ccc(/C=C2\CCc3ccccc3C2=O)cc1,0,0,0,0,6.1
CNC(=O)c1ccc(-c2cc3onc(-c4ccccc4)c3c(=O)n2C)cc1,0,0,0,0,0
COC(=O)c1ccc2nc(-c3ccc(OC)c(OC)c3)c(Cc3ccccc3C(F)(F)F)n2c1,0,-,0,0,0
O=C1NC(=S)N/C1=C/c1cccnc1,0,0,11.7,0,0
CCOc1ccc(-c2ccc(SCc3ccccn3)nn2)cc1,0,0,0,0,0
O=C(Nc1ccc(Cl)cc1Cl)c1cc2ccccc2o1,2.2,0,0,0,0
Cc1cc(C(=O)COC(=O)c2nccnc2N)c(C)n1C,0,0,0,0,0
COC(=O)C1=C(C)N(Cc2cccc(C(F)(F)F)c2)C(=NCC2CC2)NC1c1cccc(F)c1 (stereo unspecified),0,-,0,0,0
Cc1cc(C)n(-c2ncccc2[N+](=O)[O-])n1,0,0,0,0,0
N#CC1(NC(=O)CSc2nnc(C3CC3)n2N)CCCCC1,0,0,0,0,0
SMILES,ssDAF-12 act,DAX1 inh-1,hgDAF-12 ag,DAX1 inh-2,hcDAF12 agonist
CCOC(=O)C(C)On1c(-c2ccccc2)nc2ccc([N+](=O)[O-])cc21 (stereo unspecified),0,0,12,0,0
Cc1cccc(CCNC(=O)c2ccc(Sc3ccccc3Cl)c([N+](=O)[O-])c2)c1,0,-,0,0,0
Cc1cccc(NC(=O)Nc2ccc(C)c(C)c2)n1,0,0,0,0,6.2
C=CCc1cccc(CNc2nc3ccccc3n2CC)c1O,0,0,0,0,0
Cc1cc(=O)oc2cc(NC(=O)c3ccccc3Cl)ccc12,0,0,13,0,0
O=C(CC1CCCC1)Nc1ccc2c(c1)CCC2,0,0,12,0,0
COc1ccc(NC(=O)c2cnc3sccn3c2=O)cc1,0.9,0,0,0,0
